# Measurements reported in PubChem BioAssay (NCATS).
# Results filed as inconclusive are left out. Activity calls are given as the source filed them. Unless noted, calls follow the shape of the dose curve; as a rule, active = well fitted inhibition curve with a large enough effect; inconclusive = small, poorly fitted or top-dose-only effect; inactive = no such curve, though single readings can be large or run the other way.
# How the values were obtained:
# [1] = qHTS profiling of the MIPE4 collection as inhibitors of Plasmodium falciparum (3D7) proliferation (AID 743344; call rule not given here;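 also: scaled between DMSO vehicle wells and 0.29 µM artemisinin as full inhibition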); settings: P. falciparum 3D7 in erythrocytes, SYBR Green DNA fluorescence, 72 h; at 28.5 µM unless noted
# Procedure, shortened: (§1)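 Parasite DNA was quantified by SYBR Green I fluorescence (ex 485, em 535 nm) after overnight lysis in saponin/Triton buffer at room temperature. Cultures at 0.3% parasitemia and 2.5% hematocrit were first exposed to compound for 72 h at 37 C; signals were normalised to artemisinin (0.29 uM) and vehicle wells.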
# [2] = qHTS profiling of the MIPE4 collection as inhibitors of Plasmodium falciparum (DD2) proliferation (Rep 2) (AID 743346; call rule not given here); settings: P. falciparum Dd2 in erythrocytes, SYBR Green DNA, 72 h; at 28.5 µM unless noted
# Procedure, shortened: as §1
# [3] = qHTS profiling of the MIPE4 collection as inhibitors of Plasmodium falciparum (HB3) proliferation (AID 743347; call rule not given here;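 also: plate controls were DMSO vehicle wells for no effect and artemisinin wells for full effect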); settings: P. falciparum HB3 in erythrocytes, SYBR Green DNA, 72 h; at 28.5 µM unless noted
# Procedure, shortened: as §1
# [4] = High-throughput drug toxicity screening in the BPDCN cell line Gen2.2 (AID 1224824; call rule not given here;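 also: cells exposed to compounds for 48 h before reading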); settings: Gen2.2 BPDCN cells; at 45.8 µM (top of the series) unless noted
# Procedure, shortened: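 Gen2.2 cells, 500 per well in phenol red-free RPMI with 10% FBS, exposed to compounds 48 h at 37 C, 5% CO2; viability by CellTiter-Glo luminescence. Percent activity scaled to DMSO (100%) and 9.2 uM bortezomib final (0%).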
# [5] = High-throughput drug toxicity screening in the BPDCN cell line Cal-1 (AID 1224825; call rule not given here); settings: Cal-1 BPDCN cell viability, qHTS; at 45.8 µM (top of the series) unless noted
# Procedure, shortened: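 CellTiter-Glo luminescence after 48 h compound exposure; percent activity scaled with DMSO as 100% and bortezomib (9.2 uM final) as 0%. Cal-1 cells seeded at 500/well in RPMI, 10% FBS, no phenol red.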
# [6] = qHTS assay for measurement of the activity of small molecule inhibitors on Zika virus induced Caspase-3 activity in human iPSC derived neural progenitor cells (hNPCs) (AID 1224857); also: % of control where 0% means no effect; nearly all actives have a fitted effect of over 65% in size
# Procedure, shortened: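 Caspase-3/7 induction by a 6-hour ZIKV infection was quantified with a luminescent Caspase-Glo 3/7 reagent incubated 30 minutes at room temperature. Compounds were preincubated with hNPCs for 1 hour; inhibition was calculated against uninfected and infected control wells.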
# [7] = qHTS assay for measurement of the activity of small molecule inhibitors on Zika virus induced Caspase-3 activity in human astrocytoma cells (AID 1224859);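 also: plate controls were ZIKV-infected untreated cells for no effect and uninfected cells for full effect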
# Procedure, shortened: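 In SNB-19 cells plated at 250 cells/well and grown 16-20 h, compounds were applied 1 h before ZIKV (2 FFU/cell). Six hours later caspase-3/7 luminescence was recorded.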
# [8] = qHTS Screen of the MIPE 4.0 Collection Against Ewings Sarcoma (RDES) (AID 1259252); also: nearly all actives have a fitted effect of over 35% in size; also: potency is read from the fitted curve at half-maximal effect
# Procedure, shortened: (§2)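 Viability screen: 48 h incubation at 37C, 95% humidity, 5% CO2 with serially titrated compound, followed by CellTiter-Glo readout.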
# [9] = qHTS Screen of the MIPE 4.0 Collection Against Ewings Sarcoma (TC71) (AID 1259253); also: nearly all actives have a fitted effect of over 40% in size; also: potency is read from the fitted curve at half-maximal effect
# Procedure, shortened: as §2
# [10] = qHTS Screen of the MIPE 4.0 Collection Against Ewings Sarcoma (EW8) (AID 1259255); also: nearly all actives have a fitted effect of over 35% in size; also: potency is read from the fitted curve at half-maximal effect;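 as to viability: 100% = DMSO-treated cells and 0% = medium-only wells without cells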
# Procedure, shortened: as §2
# [11] = qHTS profiling of the MIPE4 collection as inhibitors of Plasmodium falciparum (DD2) proliferation (AID 743345; call rule not given here); settings: P. falciparum Dd2 in erythrocytes, SYBR Green DNA, 72 h; at 28.5 µM unless noted
# Procedure, shortened: as §1
SMILES,"parasite growth, % of DMSO control [1] [%]","parasite growth, % of control (lower = inhibition) [2] [%]","growth, % of control [3] [%]","cell viability, % of control (lower = more cytotoxic) [4] [%]",viability (% of control) [5] [%],Potency [6],Potency [7],Potency [8],Potency [9],Potency [10],"parasite growth remaining, % of DMSO control (lower = more inhibition) [11] [%]"
CC(=O)O[C@]1(C(C)=O)CC[C@H]2[C@@H]3C=C(C)C4=CC(=O)CC[C@]4(C)[C@@H]3CC[C@@]21C,23.2,18.8,10.6,5.55,3.38,inactive,inactive,3320 nM (active),4180 nM (active),7430 nM (active),–
O=c1ccn([C@@H]2O[C@H](CO)[C@H](O)[C@@H]2F)c(=O)[nH]1,187,–,645,191,119,inactive,inactive,3720 nM (active),3320 nM (active),26400 nM (active),100
Cc1noc(-c2ccc(CSCCC(=O)O)cc2)c1NC(=O)OC(C)c1ccccc1Cl (stereo not given),41.1,49.9,61.1,157,103,inactive,inactive,inactive,inactive,inactive,–
C[C@@]12C(=O)OC(=O)[C@@]1(C)C1CCC2O1,12.4,13.5,7.05,5.4,3.87,inactive,inactive,2640 nM (active),4180 nM (active),2640 nM (active),–
Cc1ccc(O)c(C(CCN(C(C)C)C(C)C)c2ccccc2)c1 (stereo not given),11.8,10.4,19.1,239,103,inactive,inactive,inactive,inactive,inactive,–
O=C(Nc1ccc(Oc2ccnc3[nH]ccc23)c(F)c1)c1cccn(-c2ccc(F)cc2)c1=O,35.8,–,7.02,83,87.2,inactive,inactive,inactive,inactive,inactive,69.1
COc1ccc(C=Cc2cc(OC)c(OC)c(OC)c2)cc1NC(=O)[C@H](N)CO,75.4,79.9,85.5,6.82,7.97,inactive,inactive,2.3 nM (active),3.3 nM (active),4.2 nM (active),–
COc1cccc2c1C(=O)c1c(O)c3c(c(O)c1C2=O)C[C@@](O)(C(C)=O)C[C@H]3O[C@H]1C[C@H](N)[C@H](O)[C@H](C)O1,13.5,–,6.78,3.75,3.72,inactive,inactive,41.8 nM (active),66.2 nM (active),52.6 nM (active),–
OCC(O)C(O)C(O)CO (stereo not given),88.8,–,95.9,59.2,66.8,inactive,inactive,inactive,inactive,inactive,105
CC(C)C[C@H](NC(=O)CNC(=O)c1cc(Cl)ccc1Cl)B1OC(=O)CC(CC(=O)O)(C(=O)O)O1 (stereo not given in full),–,7.43,8.02,4.85,3.61,inactive,inactive,235 nM (active),235 nM (active),118 nM (active),7.15
Cc1cnc(Nc2ccc(CN3CCOCC3)cc2)nc1Nc1cccc(S(=O)(=O)NC(C)(C)C)c1,–,16.8,4.53,1.99,3.36,inactive,inactive,3320 nM (active),3320 nM (active),2640 nM (active),8.36
N#Cc1c(NC(=O)c2cccc3ccccc23)sc2c1CCCC2,–,90,69.7,83.4,9.83,inactive,inactive,296 nM (active),526 nM (active),469 nM (active),81.7
COc1cc(C(C)C)c(Oc2cnc(NC(CO)CO)nc2N)cc1I,82.2,–,97.9,294,1.88,inactive,inactive,935 nM (active),1050 nM (active),7430 nM (active),86.9
CCNC(=O)Nc1ccc(-c2nc3c(c(N4CCOC[C@H]4C)n2)CCN(C2COC2)C3)cc1,24.6,–,71.6,5.52,19.9,inactive,inactive,1050 nM (active),935 nM (active),1050 nM (active),87.1
c1coc(CNc2ncnc3nc[nH]c23)c1,–,–,–,90.9,102,inactive,inactive,inactive,inactive,inactive,26.3
O=C1NCCc2[nH]c(-c3ccncc3)cc21,23.6,17.3,5.62,3.21,12.4,inactive,inactive,3320 nM (active),2640 nM (active),3320 nM (active),–
CN(C)CCN1C(=O)c2cccc3cc(N)cc(c23)C1=O,18.3,10.8,9.26,5.29,4.08,inactive,inactive,16600 nM (active),14800 nM (active),1660 nM (active),–
C[N+](C)([O-])CCNc1ccc(NCC[N+](C)(C)[O-])c2c1C(=O)c1c(O)ccc(O)c1C2=O,–,–,–,105,19.7,inactive,inactive,18700 nM (active),16600 nM (active),20900 nM (active),13.5
CC1(C)O[C@@H]2C[C@H]3[C@@H]4CCC5=CC(=O)C=C[C@]5(C)[C@@H]4[C@@H](O)C[C@]3(C)[C@]2(C(=O)CO)O1,7.1,–,5.96,97.8,46.1,inactive,inactive,inactive,inactive,inactive,49.3
